21 compounds from PubChem BioAssay (NCI) can be followed below.

Assay [1] is described as follows: NCI Yeast Anticancer Drug Screen. Data for the rad50 strain (AID 155).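 Also: 0% = growth of vehicle-only cultures of the same strain.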 Particulars: S. cerevisiae rad50 strain growth inhibition; at 50.0 µM; active compounds read high. In outline:
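Readout: growth inhibition relative to vehicle-treated cultures. Compound exposure was carried out in a genetically defined yeast strain deficient in DNA damage repair.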

Assay [2] in a line: NCI Yeast Anticancer Drug Screen. Data for the mec2-1 strain (AID 157). Particulars: S. cerevisiae mec2-1 strain, at 50.0 µM, active compounds read high. Put shortly:
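Compounds were applied to mec2-1 yeast cells. Their growth was then compared with that of vehicle-treated cultures to give growth inhibition.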

The nature of assay [3]: NCI Yeast Anticancer Drug Screen. Data for the sgs1 mgt1 strain (AID 161).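 Also: 0% = growth of cultures given vehicle only.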 As to conditions: S. cerevisiae sgs1 mgt1 strain, at 50.0 µM, active compounds read high. Put shortly:
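Compounds are added to genetically altered yeast, and growth is compared with cultures given vehicle alone to give percent inhibition.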

A short description of assay [4]: NCI Yeast Anticancer Drug Screen. Data for the cln2 rad14 strain (AID 165).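 Also: 0% = growth equal to vehicle treated cultures.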 Particulars: S. cerevisiae cln2 rad14 strain, at 50.0 µM, active compounds read high. In outline: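 Strain: cln2 rad14 yeast, altered in cell cycle control and DNA damage repair. Read-out: growth inhibition vs vehicle.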
Assay [5] in a line: NCI Yeast Anticancer Drug Screen. Data for the bub3 strain (AID 167). Particulars: S. cerevisiae bub3 mutant strain, at 50.0 µM, active compounds read high. In outline: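 Readout: yeast growth inhibition, expressed relative to vehicle-only wells. The test organism is a mutant strain from a panel with lesions in DNA repair or checkpoint genes.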
A short description of assay [6]: NCI Yeast Anticancer Drug Screen. Data for the mlh1 rad18 strain (AID 175). Particulars: S. cerevisiae mlh1 rad18 strain growth inhibition; at 50.0 µM; active compounds read high. Put shortly:
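A repair-deficient yeast strain is exposed to test compound, and growth is scored relative to vehicle-treated controls.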

About 79,000 compounds went through this panel and 15% of them were active in at least one assay; those are over-represented in the sample as a whole. A number with no mark means an inactive call. The source made the active and inactive calls. Rule as the data show it: active = growth inhibition above about 70%; inactive = the rest. Where a SMILES comes first, the peptide text is derived from it. [ ]: non-standard residue; d: D form. The star is where a group is joined. ξ: configuration not given here. Cbz = O=C(OCc1ccccc1)*; ξK = NCCCCC(N)C(=O)O

In the case of `Nc1nc(N)c(-c2ccccc2)c(C(=O)Nc2ccc(Cl)c(Cl)c2)n1`, the growth inhibition in assay [1] is -27.9%; in assay [2], -34.4%; in assay [3], 4.1%; in assay [4] it was 5.6%; in assay [5], -23.1%; in assay [6], -16.4%.

For the compound `COc1ccc([N+](=O)[O-])c2c1CONC2(C)C(=O)O` (stereo unspecified), the growth inhibition in assay [1] was 8.95%; in assay [2], 16.2%; in assay [3], 8.2%; in assay [4], -4.95%; in assay [5] it was 3.75%; in assay [6] it was 16.2%.

As for `NCCCCC(NC(=O)OCc1ccccc1)C(=O)NCC(N)=O` (stereo unspecified) (Cbz-[ξK]-Gly-NH2), the growth inhibition in assay [1] was 10.1%; in assay [2], 8.5%; in assay [3], 5%; in assay [4] it was 4.05%; in assay [5] it was 16.1%; in assay [6] it was -30.2%.

Regarding `COc1ccc(C)cc1NC(=S)NC(=O)c1cccc([N+](=O)[O-])c1`, the growth inhibition in assay [1] is 2.25%; in assay [2], 4.85%; in assay [3], 4.45%; in assay [4], -2.5%; in assay [5] it was 20.2%; in assay [6] it was 0.3%.

In the case of `CC(NC(=O)C(OC(=O)C(C)NC(=O)OC(C)(C)C)C(C)C)C(=O)OC(C(=O)O)C(C)C` (stereo unspecified), the growth inhibition in assay [1] was -24.2%; in assay [2] it was 10.3%; in assay [3], -5.75%; in assay [4], -1.1%; in assay [5] it was 2.1%; in assay [6], -7.15%.

With `CC(C)C(O)C(C)(C)C(O)C#N` (stereo unspecified), the growth inhibition in assay [1] was 18.1%; in assay [2], -1.2%; in assay [3], -0.1%; in assay [4], -2.45%; in assay [5], 0.4%; in assay [6] it was 7.7%.

For the compound `O=C(CCCC(=O)Nc1ccc2[nH]c3ccccc3c(=O)c2c1)Nc1ccc2[nH]c3ccccc3c(=O)c2c1`, the growth inhibition was 12.7% in assay [1]; -8.6% in assay [2]; -0.3% in assay [3]; 20.9% in assay [4]; -3.55% in assay [5]; 2.95% in assay [6].

Regarding `CCOC(N)=C(C#N)C#N`, the growth inhibition in assay [1] is 12.6%; in assay [2] it was 15.1%; in assay [3], 3.45%; in assay [4], 21.4%; in assay [5], 23.1%; in assay [6] it was 11.8%.

With `CSCCC(NC(C)=O)C(=O)O` (stereo unspecified), the growth inhibition in assay [1] is 6.1%; in assay [2] it was 1.5%; in assay [3], -14.4%; in assay [4], -3.55%; in assay [5], -4.85%; in assay [6], -8.3%.

Turning to `C=CCC1C(=O)NN=C1C` (stereo unspecified), the growth inhibition in assay [1] is 5.05%; in assay [2], -12.1%; in assay [3], -10.7%; in assay [4] it was -22.5%; in assay [5] it was -5.5%; in assay [6], 2.45%.

On to `COC(=O)/C=C1\C(=O)N(C(C)=O)c2ccccc21`, for which the growth inhibition was 12.3% in assay [1]; 16.1% in assay [2]; 72.2% (active) in assay [3]; 40.1% in assay [4]; 50.6% in assay [5]; 76.4% (active) in assay [6].

On to `CCOC(=O)c1c(-c2ccc(OC)cc2)c(C#N)c(=S)n(C2OC(CO)C(O)C(O)C2O)c1C` (stereo unspecified), for which the growth inhibition in assay [1] is 17.7%; in assay [2], -9.5%; in assay [3] it was 3.05%; in assay [4] it was 6.3%; in assay [5] it was 22.4%; in assay [6], 10.1%.

Consider `Cc1cc(O)cc(C)c1Cl`, for which the growth inhibition is 17.2% in assay [1]; -25.9% in assay [2]; 5.95% in assay [3]; -21.2% in assay [4]; 12.9% in assay [5]; 11.2% in assay [6].

For the compound `OCCOCC#CCOCCO`, the growth inhibition was 3.9% in assay [1]; -0.25% in assay [2]; -2.35% in assay [3]; -7.45% in assay [4]; -9.25% in assay [5]; 9.3% in assay [6].

For `CC(C)N(CCn1c2c3ccccc3ccc2c2oc(=O)c3ccccc3c21)C(C)C`, the growth inhibition was 13.8% in assay [1]; -23.7% in assay [2]; -2.8% in assay [3]; 12% in assay [4]; -2.95% in assay [5]; -8% in assay [6].

Consider `C=C1C(=O)OC2C1CCC(C)=C1C(=O)C=C(C)C12` (stereo unspecified), for which the growth inhibition is -24.3% in assay [1]; -12.5% in assay [2]; -6.6% in assay [3]; 13.2% in assay [4]; -13.9% in assay [5]; -16.2% in assay [6].

Consider `CCc1nnc(N)o1`, for which the growth inhibition was -14.8% in assay [1]; 1.9% in assay [2]; 0.95% in assay [3]; -2.5% in assay [4]; -13.7% in assay [5]; -14.2% in assay [6].

As for `CCCCCC(Oc1ccc(Cl)cc1)C(=O)OCC` (stereo unspecified), the growth inhibition is 22.8% in assay [1]; 9.1% in assay [2]; 14.9% in assay [3]; 1.45% in assay [4]; 15% in assay [5]; 17.2% in assay [6].

On to `CSCCC(NC(=O)c1cnc2ccccc2n1)C(=O)O` (stereo unspecified), for which the growth inhibition in assay [1] was -4.55%; in assay [2], 2.6%; in assay [3] it was 11.2%; in assay [4] it was 5.55%; in assay [5], 14.7%; in assay [6], -17.1%.

Take `CC1(C)C=C(O)C=C(O)C1`: the growth inhibition in assay [1] was 14.2%; in assay [2] it was 2.8%; in assay [3], 17.4%; in assay [4], -2.25%; in assay [5], 6.55%; in assay [6], 2.5%.

For `O=C(O)Cc1cc(=O)oc2cc(O)c(Cl)cc12`, the growth inhibition in assay [1] was 1.75%; in assay [2], -20%; in assay [3], -7.15%; in assay [4] it was 15.8%; in assay [5] it was 3.25%; in assay [6] it was -5.55%.
